The list is not random: actives were taken first. Their share in the collection is about 6.9%.
JMJD2A Tudor inh: qHTS Assay for Inhibitors of JMJD2A-Tudor Domain; Potency, µM (top dose mostly 114 µM), for inactives: at the highest dose activity change, negative = inhibition, hits mostly inhibitors; Lysine-specific demethylase 4A (Homo sapiens), O75164; 4.4% of 390,000 active; AlphaScreen JMJD2A-Tudor / H3K4me3 peptide binding; also: % is scaled to controls: 0 for no effect and ±100 for the full control effect; nearly all actives have a fitted effect of over 50% in size
PLK1 PBD block: qHTS for Inhibitors of PLK1-PDB (polo-like kinase 1 - polo-box domain): Primary Screen; Plk1 PBD binding of FITC phosphopeptide, fluorescence polarization; Serine/threonine-protein kinase PLK1 (Homo sapiens), P53350; AID 720504, 2013; Potency, µM, without a hit: max response, negative = inhibition, usual class: inhibitors; 2.8% of 360,000 active; also: series mostly up to about 57 µM; % is scaled to controls: 0 for no effect and ±100 for the full control effect; nearly all actives have a fitted effect of over 65% in size
VDR inh: Inhibitors of the vitamin D receptor (VDR): qHTS; Potency, µM, for the others: max response, negative = inhibition, usual class: inhibitors; AID 504847, 2011; 0.93% of 400,000 active; VDR-SRC2-3 peptide fluorescence polarization, 2 h; also: % is scaled to controls: 0 for no effect and ±100 for the full control effect
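Two reagent solutions held at 4 deg C in the dark were dispensed, compounds pinned at 23 nl, and the mixture incubated 2 h at room temperature. Read-out: fluorescence polarization of VDR–SRC2-3 peptide binding.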
HP1b binding inh: HTS for Inhibitors of HP1-beta Chromodomain Interactions with Methylated Histone Tails. 0.56% of 390,000 active. Chromobox protein homolog 1 (Homo sapiens), P83916. Potency, µM (series often up to 114 µM), inactives show at the top dose activity change, negative = inhibition, actives largely listed as inhibitors. AlphaScreen HP1-beta / biotin-H3K9me3 peptide binding; also: nearly all actives have a fitted effect of over 70% in size
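HP1-beta protein (50 nM final) preincubated 30 min at room temperature with biotinylated H3(1-18)K9me3 peptide (50 nM) in PBS pH 7.4, 0.01% Tween-20, then compound added for 30 min. AlphaScreen streptavidin donor/nickel chelate acceptor beads (10 ug/mL final), 30 min dark, luminescence read.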
BAZ2B block: qHTS Assay for Inhibitors of BAZ2B; Bromodomain adjacent to zinc finger domain protein 2B (Homo sapiens), Q9UIF8; AlphaScreen BAZ2B-H3K14Ac peptide displacement; Potency, µM (series often up to 114 µM), without a hit: top-dose activity change, negative = inhibition, hits mostly inhibitors; 4.4% of 360,000 active; also: % is scaled to controls: 0 for no effect and ±100 for the full control effect; nearly all actives have a fitted effect of over 60% in size
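BAZ2B 50 nM plus b-H3(5-23)K14Ac 50 nM, PBS pH 7.4/0.01% Tween-20, 30 min RT; compound added (max 110 uM), 30 min RT; streptavidin donor/Ni-chelate acceptor beads 10 ug/mL final, 20 min dark; AlphaScreen read.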
L3MBTL1 block: qHTS Assay for the Inhibitors of L3MBTL1; Lethal(3)malignant brain tumor-like protein 1 (Homo sapiens), Q9Y468; AlphaScreen L3MBTL1–H3K9me1 peptide binding; Potency, µM (highest dose often 57.1 µM), inactives show at the highest dose activity, negative = inhibition, most hits filed as inhibitors; 0.66% of 230,000 active; AID 485360, 2010; also: % is scaled to controls: 0 for no effect and ±100 for the full control effect; nearly all actives have a fitted effect of over 60% in size
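AlphaScreen proximity signal between nickel-chelate acceptor and streptavidin donor beads (final 10 ug/mL) reports binding of 50 nM L3MBTL1 to 75 nM biotin-H3 K9me1 peptide; complex incubated with compounds 30 min at room temperature; cefsulodin titration as control.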
Starred values were filed as active, the others as inactive; ? = inconclusive; . = no result given; [ ] = another dose, or the depositor's remark. Calls follow the shape of the dose curve; as a rule, active = well fitted curve in the direction sought with a large enough effect; inconclusive = small, poorly fitted or top-dose-only effect, or another doubt; inactive = no such curve, though single readings can be large; an effect the other way counts as inactive or inconclusive. Potency is read from the fitted curve at half-maximal effect.

SMILES | JMJD2A Tudor inh | PLK1 PBD block | VDR inh | HP1b binding inh | BAZ2B block | L3MBTL1 block
CCC/C=C1\CCCOC(C(=O)NCc2ccccc2)(C(F)(F)F)C1 (stereo not drawn) | -2.8% | . | -4.2% | 5.6% | . | .
[O-][n+]1c2ccccc2[n+]([O-])c2cc(O)ccc21 | 79.4µM* | ? | ? | 44.7µM* | 39.8µM* | .
COc1ccc(N2CCN(c3ccc4nnc(CCC(=O)Nc5ccc(C)cc5)n4n3)CC2)cc1 | ? | -3.3% | -27.2% | ? | 44.7µM* | 3.3%
Cc1ccc(NC2SC(=O)N(Cc3cccc(C(=O)O)c3)C2=O)cc1 (stereo not drawn) | -16.8%[11.4 µM] | 21.2µM* | 4.0% | 39.9% | -5.1% | 5.7%
COc1cc2cc(C(=O)Nc3ccccc3)c(N)nc2cc1OC | -6.2%[11.4 µM] | 23.8µM* | -19.0% | 31.6% | 15.6% | 17.5%
CC(C)(C)c1cccc(P(=O)(c2ccccc2)c2ccccc2)c1O | -15.8% | -4.7% | -12.6% | 10.6% | -1.4% | 1.8%
Nc1nc(-c2ccc3c(c2)OCCO3)cs1 | -34.8% | -3.3% | 1.9% | 0.1% | . | -0.2%
CCOC(=O)[C@H](CCc1ccccc1)N[C@@H](C)C(=O)N1CCC[C@@H]1C(=O)O | 20µM* | 1.0% | -2.1% | -4.2% | ? | 6.5%
O=C1c2ccccc2C(=O)N1CCSc1ccccc1 | 31.5% | 26.7µM* | -2.2% | 65.3% | 52.9% | .
COc1cc(C(=O)NC(=S)Nc2ccc(Cl)c(C(=O)O)c2)cc(OC)c1OC | -26.4% | -6.0% | -8.8% | 3.5% | -8.9% | 9.3%
CCCN1Cc2cccc(C(=O)Nc3ccc(C(C)=O)cc3)c2C1=O | -15.7% | . | -10.5% | 24.5% | . | .
COc1ccc(C(=O)CCN2CCCC(C)C2)cc1 (stereo not drawn) | -4.7% | ? | 70.8µM* | 29.1% | -3.3% | .
NNS(=O)(=O)c1ccc(N2CCCC2=O)c([N+](=O)[O-])c1 | 25.1µM* | 26.7µM* | ? | 48.5% | -17.1% | 1.8%
O=C(CCc1nnc(-c2ccc3c(c2)OCO3)o1)NCCc1ccccc1F | ? | 11.9µM* | ? | 16.3% | 0.1% | .
CCOc1ccc(NC(=O)N(CCCN2CCOCC2)Cc2cccnc2)cc1 | -10.3% | -9.4% | -2.7% | 60.6% | -0.9% | .
O=C(N/N=C/c1cccnc1)C12CC3CC(CC(C3)C1)C2 | -19.3% | -7.7% | 1.4% | 26.3% | -2.9% | .
Cc1ccc(NS(=O)(=O)c2ccc3c(ccn3C)c2)cc1C | -17.0% | . | . | . | . | .
CC[C@H](CO)Oc1cc(NCc2ccc(Cl)c(Cl)c2)c2ncn(C(C)C)c2c1 | 31.6µM* | 1.6% | -13.7% | -15.1% | . | -26.6%
COc1cc(/C=C2\C(=N)N3N=C(S(C)(=O)=O)SC3=NC2=O)ccc1OCCOc1ccccc1C | ? | ? | ? | ? | 56.2µM* | .
CCCCN(C)CC(O)Cn1cc(/C=C/C(=O)c2ccc(Br)cc2)c2ccccc21 (stereo not drawn) | 70.8µM* | . | 16.4% | -15.2% | ? | .
Oc1cccc(-c2sc3ccccc3c2-c2ccc(OCCN3CCCCC3)cc2)c1 | . | -0.2% | . | . | . | .
Cc1c(OCC(=O)NC(Cc2ccc(Cl)cc2)C(=O)O)ccc2c3c(c(=O)oc12)CCC3 (stereo not drawn) | -14.3% | 5.9% | -23.7% | 33.3% | -2.5%[57.1 µM] | -1.7%

Screens (PubChem BioAssay)
